Most compounds without a hit are left out; they make up all but 0.3% or so of the library.
NPYLR7 ag: activates Aedes aegypti NPYLR7 receptor | HEK293T NPYLR7/Galpha15, GCaMP6s calcium fluorescence | hit rate 0.15% among 270,000 | AID 1259423 | activation, % at 10 µM; in the data active means activation above about 40%;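 further: 0% = vehicle and 100% = reference agonist at the receptor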
mcGAS lum: mouse cGAS inhibition by luminescence; Q8C6L5; recombinant cGAS, Kinase-Glo ATP depletion luminescence; inhibition, % at 12.5 µM; hit rate 0.15% among 160,000;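 further: 0% = negative control wells and 100% = reference inhibitor with no enzyme activity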
hcGAS inh: human cGAS inhibition | AID 1259398 | hit rate 0.081% among 290,000 | recombinant h-cGAS, ATP depletion, Kinase-Glo luminescence | Q8N884 | inhibition, % at 12.5 µM;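 further: 0% = vehicle reaction and 100% = reaction without DNA for no activity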
Target sequence (Q8N884 whole entry, looked up): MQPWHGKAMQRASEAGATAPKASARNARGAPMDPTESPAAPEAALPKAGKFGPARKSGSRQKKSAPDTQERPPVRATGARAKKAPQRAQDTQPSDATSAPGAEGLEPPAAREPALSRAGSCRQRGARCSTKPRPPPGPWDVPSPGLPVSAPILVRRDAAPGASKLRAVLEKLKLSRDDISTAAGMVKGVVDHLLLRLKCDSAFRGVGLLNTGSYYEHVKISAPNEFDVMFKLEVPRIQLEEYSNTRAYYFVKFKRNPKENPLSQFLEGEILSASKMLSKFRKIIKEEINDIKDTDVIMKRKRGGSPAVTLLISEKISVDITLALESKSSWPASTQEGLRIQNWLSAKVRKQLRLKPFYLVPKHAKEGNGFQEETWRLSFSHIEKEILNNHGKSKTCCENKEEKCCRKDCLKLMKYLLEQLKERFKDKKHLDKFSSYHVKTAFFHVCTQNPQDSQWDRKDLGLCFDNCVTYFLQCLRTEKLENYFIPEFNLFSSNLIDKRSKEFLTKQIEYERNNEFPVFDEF
Active calls of the source: *. Unless noted, no stated cut-off is given here; in the data, active means inhibition above about 40%; inactive means the rest.

For CC1(C)CC[C@]2(C)CC[C@]3(C)C(=CCC4[C@@]5(C)CC[C@H](O)C(C)(C)C5CC[C@]43C)C2C1 (stereo partly specified) the results were mcGAS lum -3.4 and hcGAS inh -5.2.
For COc1ccc(C=C2Oc3cc(O)ccc3C2=O)c(OC)c1 the results were NPYLR7 ag 33.7 and hcGAS inh -8.1.
Screening CCSCCNC(=O)c1ccc(-c2cc(-c3cccc4c3OCCO4)[nH]n2)cc1 returned NPYLR7 ag 5.8, mcGAS lum -5.9 and hcGAS inh -5.4.
Screening COc1cccc(C2CN(C(=O)CC(C)(C)C)CC2C(=O)NCc2ccccn2)c1OC (stereo unspecified) returned NPYLR7 ag 5.1 and hcGAS inh active.
For O=C(O)C1Nc2ccc(Br)cc2C2C=CCC12 (stereo unspecified) the results were NPYLR7 ag 1.2, mcGAS lum 84.6* and hcGAS inh 39.4.
Screening O=C(/C=C/c1ccccc1)c1ccc(O)cc1O returned NPYLR7 ag 16.9, mcGAS lum 85.0* and hcGAS inh 5.9.
For O=C(NCc1cccc(F)c1F)c1ccc(-c2cc(-c3cccc4c3OCCO4)[nH]n2)cc1 the results were mcGAS lum 104.6* and hcGAS inh -5.1.
`O=C(O)C1Nc2c(O)cccc2C2C=CCC12` (stereo unspecified) gave NPYLR7 ag 2.3, mcGAS lum 6.1 and hcGAS inh 19.7.
Screening CC(C)c1ccc(S(=O)(=O)N=C2C=C(Cl)C(=O)c3ccccc32)cc1 returned NPYLR7 ag 5.5 and hcGAS inh 9.0.
Screening C[C@@H](NC(=O)/C(C#N)=C/c1ccc(O)c(O)c1)c1ccccc1 returned NPYLR7 ag 5.3, mcGAS lum -1.0 and hcGAS inh 5.1.
Screening Cc1ccccc1OCC(=O)N1CCC(n2c(=O)[nH]c3ccccc32)CC1 returned NPYLR7 ag -3.8 and hcGAS inh -9.6.
CC(C)C(NC(N)=O)C(=O)Nc1cc(F)cc(F)c1 (stereo unspecified) was read as NPYLR7 ag -1.5 and hcGAS inh -6.0.
For Cc1nn2c(=O)[nH]c(SCC(N)=O)nc2c1-c1ccccc1 the results were NPYLR7 ag 15.6, mcGAS lum 0.4 and hcGAS inh 54.9*.
For OC[C@H]1OC([S-])[C@H](O)[C@@H](O)[C@@H]1O.[Au+] (stereo partly specified) the results were NPYLR7 ag -7.7, mcGAS lum 57.0* and hcGAS inh 68.1*.
`N#CC=CN1CCc2ccccc2C1` gave NPYLR7 ag 0.9 and hcGAS inh -2.6.
Screening O=C1/C(=C/c2cc3ccccc3o2)Oc2c1ccc(O)c2CN1CCN(CCO)CC1 returned NPYLR7 ag 108.4*, mcGAS lum 4.8 and hcGAS inh 4.6.
For Cc1nc(SCCO)c2c3c(sc2n1)CCCC3 the results were NPYLR7 ag -1.3, mcGAS lum 6.9 and hcGAS inh -4.5.
Screening O=C(O)Cc1cc(I)c(Oc2ccc(O)c(I)c2)c(I)c1 returned NPYLR7 ag -0.2, mcGAS lum 36.1 and hcGAS inh -1.8.
O=c1c2ccccc2oc2ccccc12 was read as NPYLR7 ag 0.7, mcGAS lum -3.6 and hcGAS inh -7.8.
`CCOc1ccc(NC(=O)CC(C)O)cc1` (stereo unspecified) gave NPYLR7 ag -3.7 and hcGAS inh -2.6.
Screening O=C1NC(=S)S/C1=C/C=C/c1ccccc1 returned NPYLR7 ag -5.9, mcGAS lum 4.3 and hcGAS inh -5.2.
Screening COc1ccc(CCN2COc3ccc4c(c3C2)O/C(=C\c2cccnc2)C4=O)cc1 returned NPYLR7 ag 46.0*, mcGAS lum -8.0 and hcGAS inh -2.4.
CCCC(C(=O)O)N1C(=O)/C(=C/c2ccc(O)cc2)SC1=S (stereo unspecified) was read as NPYLR7 ag 79.3*, mcGAS lum -3.8 and hcGAS inh -3.7.
Screening O=c1oc2c(CN3CCN(CCO)CC3)c(O)ccc2cc1-c1ccccc1 returned NPYLR7 ag 3.6, mcGAS lum -8.3 and hcGAS inh -7.7.
Screening Cc1nc(Sc2nnc3ccccn23)c2c3c(sc2n1)CCCC3 returned NPYLR7 ag 43.2*, mcGAS lum -6.9 and hcGAS inh -3.0.
`CC(C)C(C(=O)O)N1C(=O)/C(=C/c2ccc(N(C)C)cc2)SC1=S` (stereo unspecified) gave NPYLR7 ag 54.2*, mcGAS lum -6.9 and hcGAS inh -3.1.
For COC(=O)C1=NNC2C(=O)N(c3ccc(OC)cc3)C(=O)C12 (stereo unspecified) the results were NPYLR7 ag 6.0, mcGAS lum -3.6 and hcGAS inh -2.4.
For Nc1nc2nc(C(F)(F)F)[nH]c2c(=O)[nH]1 the results were NPYLR7 ag -4.4 and hcGAS inh 33.1.
Screening COc1cc(OC)c(C2=NOC3(CC(=O)N(c4cccc(Cl)c4)C3=O)C2)cc1OC (stereo unspecified) returned NPYLR7 ag 82.7* and hcGAS inh -6.6.
Screening O=C(NCCN1CCCC(O)C1)c1cn(Cc2cccc(C(F)(F)F)c2)nn1 (stereo unspecified) returned NPYLR7 ag 6.6 and hcGAS inh -7.1.
`Cc1cc(C)nc(SCc2cc(=O)c(OC(=O)c3ccccc3Cl)co2)n1` gave NPYLR7 ag -12.9, mcGAS lum -4.8 and hcGAS inh -7.4.
`Cn1ccnc1SCCNc1ccc(-c2nccn2C)nn1` gave NPYLR7 ag 3.9 and hcGAS inh -5.4.
COc1cccc(CN2COc3ccc4c(c3C2)O/C(=C\c2ccncc2)C4=O)c1 was read as NPYLR7 ag 66.4*, mcGAS lum 11.2 and hcGAS inh 5.0.
For CN(C)C(N)=NCCC[C@H](N)C(=O)O the results were NPYLR7 ag -2.1, mcGAS lum -2.9 and hcGAS inh -1.7.
Screening CC(C(=O)O)N1C(=O)/C(=C\c2ccc(O)cc2)SC1=S (stereo unspecified) returned NPYLR7 ag 62.3*, mcGAS lum 2.2 and hcGAS inh 0.1.
Cc1cccc(NC(=O)c2cc([N+](=O)[O-])ccc2Cl)n1 was read as NPYLR7 ag -0.2 and hcGAS inh -3.6.
For CC(C)(C)c1cnc(Cn2c(C(F)(F)F)csc2=O)o1 the results were NPYLR7 ag 10.1 and hcGAS inh -11.6.
Screening N#CC1C(=N)Oc2cc(O)ccc2C1c1cccs1 (stereo unspecified) returned NPYLR7 ag 11.0, mcGAS lum -0.6 and hcGAS inh -4.4.
For O=C1NC(=S)N/C1=C\c1cc(Br)c(O)c(Br)c1 the results were NPYLR7 ag 27.4, mcGAS lum 8.7 and hcGAS inh 14.7.
Screening CC(C)C(C)NC(=O)C1CCN(C(=O)c2ccc3nccn3c2)CC1 (stereo unspecified) returned NPYLR7 ag -24.4 and hcGAS inh 1.5.
Screening COc1ccc(NC(=O)c2ccc(NC(C)C)nc2)cn1 returned NPYLR7 ag 6.2, mcGAS lum -4.8 and hcGAS inh -4.2.
For Clc1ccc(C2=Nc3ncnn3C(c3ccc(Cl)cc3)C2)cc1 (stereo unspecified) the results were NPYLR7 ag 8.5 and hcGAS inh -7.2.
`O=C1NC(=S)S/C1=C\C(Br)=C\c1ccccc1` gave NPYLR7 ag -0.3, mcGAS lum 51.5* and hcGAS inh -7.6.
COCCCN(Cc1ccc(C(C)(C)C)cc1)Cc1cccn1Cc1cccc(C)c1 was read as NPYLR7 ag 41.4*, mcGAS lum -5.0 and hcGAS inh -9.9.

Screening results: PubChem, Fisher Drug Discovery Resource Center
